Screening results as filed in PubChem.
PAFAH1B3 inh: PAFAH1B3 enzyme inhibitors, primary screen, biochemical, fluorescence polarization, human; recombinant PAFAH1B3, FP-rhodamine probe; inhibition, % at 3.39 µM; 340,000 compounds, 0.28% hits; AID 492972, 2010;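 active = inhibition above the screen-wide average of all tested compounds plus 3 SD, cut at about 25% in these data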;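 also: 0% = enzyme with DMSO only and 100% = wells lacking PAFAH1B3 protein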
Target sequence (Q15102 whole entry, looked up): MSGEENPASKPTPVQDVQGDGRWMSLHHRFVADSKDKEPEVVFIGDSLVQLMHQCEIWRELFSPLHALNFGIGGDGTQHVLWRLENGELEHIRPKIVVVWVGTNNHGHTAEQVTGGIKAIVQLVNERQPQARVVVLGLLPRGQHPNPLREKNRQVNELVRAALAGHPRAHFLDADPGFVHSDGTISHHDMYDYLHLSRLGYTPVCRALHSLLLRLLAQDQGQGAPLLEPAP
Fam108B inh: mouse Fam108B serine hydrolase inhibitors, primary screen, counter-screen for RBBP9 inhibitor project, biochemical, fluorescence polarization | inhibition, % at 9.51 µM | recombinant Fam108B, FP-Rh probe fluorescence polarization | 300,000 compounds, 0.33% hits;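 active = inhibition above the screen mean inhibition plus 3 SD, computed separately per campaign, cut at about 18% in these data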;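 also: inhibitors lower polarization as less probe binds the enzyme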
pPAFAH FP inh: pPAFAH enzyme inhibitors, primary screen, biochemical, fluorescence polarization, human; inhibition, % at 3.39 µM; Platelet-activating factor acetylhydrolase (Homo sapiens), Q13093; recombinant pPAFAH, FP-rhodamine probe fluorescence polarization; 330,000 compounds, 1.5% hits;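 active = inhibition above the mean inhibition across the screen plus 3 SD, cut at about 25% in these data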;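 also: inhibitors block binding of the rhodamine activity-based probe so polarization drops; 0% = enzyme with DMSO and 100% = wells lacking pPAFAH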
Target sequence (Q13093 whole entry, looked up): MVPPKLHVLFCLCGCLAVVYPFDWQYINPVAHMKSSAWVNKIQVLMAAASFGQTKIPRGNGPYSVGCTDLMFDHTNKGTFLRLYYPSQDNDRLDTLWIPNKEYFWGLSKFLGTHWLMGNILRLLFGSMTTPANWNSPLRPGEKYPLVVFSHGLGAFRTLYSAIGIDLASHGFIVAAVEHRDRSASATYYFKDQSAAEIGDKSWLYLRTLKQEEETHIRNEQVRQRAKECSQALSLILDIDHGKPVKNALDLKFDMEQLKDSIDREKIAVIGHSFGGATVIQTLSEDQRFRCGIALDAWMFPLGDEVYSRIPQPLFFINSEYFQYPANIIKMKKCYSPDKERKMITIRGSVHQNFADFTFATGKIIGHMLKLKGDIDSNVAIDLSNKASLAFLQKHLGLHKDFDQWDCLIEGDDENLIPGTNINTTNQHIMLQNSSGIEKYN
PAFAH1B2 inh: PAFAH1B2 enzyme inhibitors, primary screen, biochemical, fluorescence polarization, human | Platelet-activating factor acetylhydrolase IB subunit alpha2 (Homo sapiens), P68402 | recombinant PAFAH1B2, FP-rhodamine activity probe | inhibition, % at 3.39 µM | 340,000 compounds, 1.2% hits;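 active = inhibition above the mean of all tested compounds plus 3 SD, cut at about 24% in these data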;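 also: 0% = enzyme with DMSO and 100% = wells lacking PAFAH1B2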
PME-1 primary: PME-1 inhibitors via competitive probe labeling, primary screen, biochemical, fluorescence polarization, FP-Rh probe, HTS | AID 2130, 2009 | inhibition, % at 5.9 µM | recombinant PME-1 | 320,000 compounds, 0.53% hits;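 active = inhibition above the campaign mean of all compounds plus 3 SD, cut at about 26% in these data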;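 also: competitive labeling of PME-1 active site by serine hydrolase directed probe; 0% = PME-1 with DMSO and 100% = wells lacking PME-1 enzyme; inhibitors block probe labeling so polarization falls and inhibition rises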
PAFAH2 inh: PAFAH2 enzyme inhibitors, primary screen, biochemical, fluorescence polarization, human | Platelet-activating factor acetylhydrolase 2, cytoplasmic (Homo sapiens), Q99487 | recombinant PAFAH2, FP-rhodamine activity probe | inhibition, % at 3.39 µM | 340,000 compounds, 0.99% hits | AID 492956, 2010;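 active = inhibition above the mean over all tested compounds plus 3 SD, cut at about 30% in these data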;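 also: inhibitors block probe labeling of enzyme so polarization drops; 0% = enzyme with DMSO and 100% = wells lacking PAFAH2 protein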
An asterisk follows results filed as active; nt = no result shown. Hits are enriched below; roughly 2.8% of the tested compounds scored in any of these assays.

SMILES	PAFAH1B3 inh	Fam108B inh	pPAFAH FP inh	PAFAH1B2 inh	PME-1 primary	PAFAH2 inh
COc1cccc(/C=N/Nc2snc(SC)c2C#N)c1O	14.3	13.3	29.2*	14.6	24.3	33.1*
O=C(CCC1CCCN(C(=O)c2ccc3c(c2)OCO3)C1)N1CCN(c2ccccn2)CC1 (stereo not drawn)	4.5	-1.4	26.7*	2.6	9.0	-2.6
CC(Oc1ccccc1)C(=O)OCC(=O)NC(=O)NC1CCCCC1 (stereo not drawn)	-4.1	nt	5.9	2.1	3.1	2.0
CC(=O)c1cccc(NC(=O)COC(=O)Cn2cnc3ccccc32)c1	6.6	nt	-1.1	-2.8	nt	3.8
CCOc1cc(C(=O)OCc2cccc(OC)c2OC)ccc1OCC(=O)N1CCOCC1	-6.5	-2.0	32.5*	1.3	-5.1	2.7
O=C(COC(=O)c1ccc(Cl)nc1)Nc1ccc2ccccc2c1	1.7	nt	nt	-2.1	nt	25.5
COC(=O)c1ccc(-n2c(C)cc(C(=O)CSc3cccc[n+]3[O-])c2C)cc1	5.7	-2.3	16.4	1.8	-2.0	2.2
CC1CCc2c(sc(NC(=O)c3cccn3C)c2C(N)=O)C1 (stereo not drawn)	2.7	nt	29.0*	-4.7	nt	5.0
CCC(C)Sc1nnc(NS(=O)(=O)Cc2ccccc2)s1 (stereo not drawn)	1.1	3.3	18.4	16.3	-9.2	3.7
Cc1ccc(S(=O)(=O)N2CCC(C(N)=O)CC2)cc1[N+](=O)[O-]	9.7	2.4	4.6	8.4	2.2	3.4
O=C(c1ccc([N+](=O)[O-])cc1)N1CCSC1c1ccc(Cl)cc1 (stereo not drawn)	8.4	-3.8	5.1	29.0*	2.1	5.5
CC(=O)C[C@H](O)CC(=O)[C@H]1OC(=O)CC/C=C\Cc2ccccc21	1.1	nt	-0.6	12.6	0.9	2.9
Cc1ccc(Oc2ccc(OCC(=O)OC3CCS(=O)(=O)C3)cc2)cc1 (stereo not drawn)	nt	-2.3	31.4*	nt	-5.3	nt
O=C(Nc1sc(-c2ccccc2)cc1C(=O)O)c1ccccc1	8.6	13.8	23.8	32.1*	16.6	14.9
Cc1cc(=O)oc2cc(OCC(=O)NCCc3ccccc3)ccc12	-7.9	-1.8	7.8	-8.9	0.3	4.1
Cc1ccccc1OCC(=O)NNC(=S)NC(=O)c1ccco1	-4.3	-2.2	1.4	-3.6	8.9	1.3
CN(C)C(CNC(=O)CCNS(=O)(=O)c1ccccc1C(F)(F)F)c1ccccc1 (stereo not drawn)	4.6	nt	1.8	-7.7	-4.0	0.6
COc1cc(OC)cc(-c2c(-c3cccs3)c3cc(-c4ccc(SC)cc4)ccc3n2C)c1	2.5	nt	13.6	-4.8	1.9	-1.4
CC1CCCC(C)N1C(=O)COC(=O)/C=C/c1ccc(Br)o1 (stereo not drawn)	4.4	nt	13.7	8.5	nt	12.7
Cc1c(C(=O)O)sc2nc(CSc3ncc(C(F)(F)F)cc3Cl)[nH]c(=O)c12	3.8	-2.1	3.4	14.0	1.6	-11.9
Nc1n[nH]c(C2CC2)c1N=Nc1ccc(Cl)c(Cl)c1	nt	5.4	14.5	nt	30.8*	nt
O=C(NCc1ccccc1)C1CCN(S(=O)(=O)c2ccc(Cl)cc2)CC1	4.7	-3.5	0.3	23.8	44.5*	4.6
O=C(NCC(c1ccco1)N1CCCCC1)c1cccc(NS(=O)(=O)c2ccc(Br)cc2)c1 (stereo not drawn)	3.5	-7.9	11.5	29.7*	-1.9	-8.2
COc1ccc(NS(=O)(=O)c2cccc(C(=O)NNC(=O)c3cccn3C)c2)cc1	6.4	1.0	34.2*	4.5	4.2	0.8
Cc1sc(NC(=O)c2sc3nc4c(C)cccc4cc3c2N)c(C#N)c1C	1.5	6.3	27.2*	5.5	1.3	12.3
SMILES	PAFAH1B3 inh	Fam108B inh	pPAFAH FP inh	PAFAH1B2 inh	PME-1 primary	PAFAH2 inh
O=C(COC(=O)c1ccc(O)cc1)Nc1ccc(Cl)cc1	nt	4.9	27.3*	nt	-17.2	nt
Fc1ccc(CCNC(=S)Nc2ccc(F)c(Cl)c2)cc1	12.3	-0.9	1.3	9.5	-5.5	-6.2
O=C(O)c1cccc(CSc2nc(-c3ccccc3)cc(C(F)(F)F)n2)c1	7.0	2.6	25.6*	1.8	-9.1	-10.8
COc1ccccc1CN(C)CC(=O)NC1CCCc2ccccc21 (stereo not drawn)	8.5	2.8	2.8	2.2	8.1	2.1
O=C(O)c1cccc(N2C(=O)CSC2c2ccccc2)c1 (stereo not drawn)	6.2	-0.2	2.8	27.4*	3.1	-8.0
O=C(N/N=C/c1ccc(OCc2ccc(F)cc2)cc1)c1ccccc1	8.8	2.0	-0.3	0.0	1.8	-5.6
COc1cc(C(Nc2ccc(S(=O)(=O)N3CCC(C)CC3)cc2)C(=O)NCC2CCCO2)cc(OC)c1OC (stereo not drawn)	1.5	5.5	5.8	25.3*	-4.7	-2.4
O=C(COC(=O)c1ccccc1OC(F)F)Nc1ccc2[nH]c(=O)[nH]c2c1	0.5	-2.1	7.5	5.4	-1.1	3.7
COc1ccc2c(c1)c(CC(=O)OCC(N)=O)c(C)n2C(=O)c1ccc(Cl)cc1	4.9	-2.6	24.7*	1.7	-2.0	-9.5
COc1ccc(OC)c(NC(=O)COC(=O)CCC2CCCC2)c1	5.4	nt	32.6*	8.3	5.0	14.8
Cc1nc2ccc(S(=O)(=O)Nc3ccccc3C)cc2s1	-7.7	1.1	32.6*	1.7	2.7	-0.4
O=C(CSc1ccc2ccccc2c1)NCCc1ccc(O)c(O)c1	5.6	-1.4	26.8*	10.8	4.3	4.0
CC(C)N1C(=O)C(=O)N(CC(=O)N(C)c2ccccc2)C1=O	3.3	nt	-1.1	2.0	-0.7	0.2
COc1ccc(C(=O)N2CCNC(=O)C2)cc1S(=O)(=O)Nc1ccc(Br)cc1	1.7	nt	34.0*	6.4	3.6	0.1
Cn1cc(C[C@H](NC(=O)OC(C)(C)C)C(=O)N[C@@H](CO)Cc2ccccc2)c2ccccc21	-1.9	-0.9	4.7	9.3	0.5	-3.8
CCCCC(O)(c1ccc(OC)cc1)C(CN1CCOCC1)c1ccccc1 (stereo not drawn)	8.6	2.9	-3.5	24.4*	5.6	-4.0
COc1ccc(S(=O)(=O)Nc2cccc(S(=O)(=O)NC3=NCCC3)c2)cc1[N+](=O)[O-]	4.3	-1.2	-1.5	3.4	-3.0	-3.2
